# Peg3 promoter: Peg3 promoter-driven luciferase inhibitors, primary screen, cell-based, HeLa, luciferase luminescence; 360,000 compounds, 1.7% hits; AID 588405, 2011; inhibition, % at 20 µM; HeLa PEG-Prom luciferase reporter, overnight;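 active = inhibition of at least 50% at 20 µM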
# TWEAK-Fn14 inh: inhibitors of TWEAK-Fn14 signaling, primary screen, luciferase reporter cells, uHTS; inhibition, % at 10 µM; TWEAK-stimulated Fn14 reporter cells, luciferase luminescence, 8 h; 360,000 compounds, 2% hits; in the data active = inhibition above about 50%
# TROY NFkB inh: inhibitors of TROY-driven NF-kB signaling, primary screen, Q293 LMP1-TROYcd cells, NF-kB luciferase, uHTS | Q293 LMP1-TROYcd NF-kB luciferase reporter, 4 h | inhibition, % at 10 µM | 360,000 compounds, 0.98% hits | AID 1347056, 2019;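 active = compounds whose plate-normalised and pattern-corrected inhibition of the luciferase reporter signal at the single screening dose is 50% or more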
# CF NFkB block: inhibitors of PAF-induced NF-kB signaling, primary screen, cell-based, GFP fluorescence, uHTS; AID 588850, 2011; KKLEB NF-kB-GFP reporter, GFP fluorescence overnight; 360,000 compounds, 0.86% hits; inhibition, % at 5 µM;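 active = at least 50% inhibition at 5 µM, scaled per plate between neutral and stimulator controls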;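 note: PAF is a Pseudomonas aeruginosa culture filtrate used as stimulus; plate controls were PAF-stimulated DMSO wells for no effect and unstimulated DMSO wells for full effect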
# HIF-2a block: HIF-2a reporter inhibitors, primary screen, luminescence, 786-0 RCC cells. 786-0 RCC cells HIF-2a reporter, luciferase luminescence, overnight. inhibition, % at 18.8 µM. 360,000 compounds, 0.72% hits;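 active = inhibition of the luminescence signal of 40% or more relative to plate controls, in a single-dose primary screen at 18.75 µM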
# KKLEB tox: cytotoxicity in KKLEB CF airway cells, primary screen, cytotoxicity control for CF NF-kB inhibitor project, cell-based, uHTS, fluorescence assay plates; KKLEB CF airway cells viability, ATPlite luminescence, overnight; hits give low values; cells stimulated with P. aeruginosa culture filtrate; activity change (cytotoxicity), % at 5 µM; 360,000 compounds, 0.36% hits; AID 602141, 2011;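 active = corrected activity change at or below -50% at 5 µM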
# * = called active by the depositor. Hits are enriched below; roughly 4% of the tested compounds scored in any of these assays.
SMILES,Peg3 promoter,TWEAK-Fn14 inh,TROY NFkB inh,CF NFkB block,HIF-2a block,KKLEB tox
CN(C)CCCn1c(=S)[nH]c2sc3c(c2c1=O)CCCC3,-90,-8,-40,4,-129,-22
COc1cc(C(=O)Nc2cc(C)ccn2)ccc1OCC(=O)N1CCOCC1,-46,93*,14,3,-110,-2
COc1ccc(N=C2NC(=O)C(CO)(CO)S2)cc1,8,-34,16,20,15,6
CN1CCN(CCCNC(=O)c2ccc(/C=C3\Oc4ccccc4N(Cc4ccccc4F)C3=O)cc2)CC1,69*,-67,-5,19,4,-19
O=C(CCN1C(=O)c2cccc3cccc(c23)C1=O)N1CCN(c2ccccc2F)CC1,-3,-3,14,-2,11,16
COc1ccc(CCN2CC(C(=O)Nc3nccs3)CC2=O)cc1OC (stereo not given),11,16,-13,-8,4,10
COc1cc(-c2cnc3c(NC=O)cc(-c4cccc(NC(C)=O)c4)cn23)cc(OC)c1OC,64*,60*,25,84*,26,-67*
CC[C@]12c3[nH]c4cc(CCC(=O)N(C)C)ccc4c3CCN1C(=O)[C@@H](CC(=O)NC/C=C(\C)CCC=C(C)C)C[C@@H]2C(=O)N1CCN(C(=O)C2CC2)CC1,5,19,-7,-42,-1,14
Cc1cc(C)c(C(=O)/C=C/C=C/c2ccccc2)c(=O)[nH]1,-32,11,-12,-1,-33,4
CCC1CSC(Nc2ccc(C(=O)/C=C/c3ccc(Oc4ccccc4)cc3)cc2)=N1 (stereo not given),-118,14,-36,-16,-25,1
O=C(/C=C/Sc1ccccc1)c1ccccc1,79*,90*,34,21,-53,-29
COC(=O)c1ccc2nc(NC(=O)C(C)(C)C)sc2c1,8,96*,81*,3,39,-50*
COc1ccc(O)c(C=Nc2cc(NC(C)=O)c(Cl)cc2Cl)c1,-11,6,-14,-7,5,7
CN(C)CCCNC(=O)c1ccc(-c2cc(O)c3ncccc3c2)cc1,-6,-15,-5,-13,-48,16
CCC(C)(C)NC(=O)CN(C(=O)c1snc(C(N)=O)c1N)c1ccc2c(c1)OCCO2,-2,31,-9,16,-12,1
Cc1ccc2nc3cc([N+](=O)[O-])cc([N+](=O)[O-])c3cc2c1,75*,87*,52*,68*,-130,-39
COc1cc(/C=C2\CC/C(=C\c3cc(OC)c(OC)c(OC)c3)C2=O)cc(OC)c1OC,-11,38,50,-30,20,-4
COc1ccc(S(=O)(=O)N2CCCCCC2)cc1NC(=O)CC1OC(=O)c2ccccc21 (stereo not given),3,13,-9,-20,12,4
O=C(CSc1ccc2nnc(CCNC(=O)c3ccccc3)n2n1)NC1CCCC1,-6,1,6,13,8,-8
O=C(O)CCCc1ccc2c(c1)CCc1ccccc1-2,4,56*,27,-24,68*,-2
CCOc1ccc(CCNC(=O)c2c(C)noc2C)cc1OCC,-4,0,-10,20,8,-1
Oc1cc(CNCc2ccccc2)c(O)cc1CNCc1ccccc1,-3,-13,1,20,15,-19
COc1cc(OC)c2c(-c3ccccc3)cc(=O)oc2c1C(CCN1CCCC(C)C1)c1ccc(N(C)C)cc1 (stereo not given),78*,4,8,31,25,-25
CC1=C(C(=O)N(C(C)C)C(C)C)CC(CC(=O)NC2CCCCC2)C(=O)N1CCC1=CCCCC1 (stereo not given),-3,3,7,-14,-5,-16
Cc1nc(N)nc(N)c1-c1ccc(Cl)c(Cl)c1,23,12,4,10,22,-10
CC(C)COCc1ccc(O)c2ncccc12,55*,6,-18,2,21,-1
Cc1cc(C)c(S(=O)(=O)Nc2ccc3c4c(cccc24)CC3)c(C)c1,16,28,46,57*,18,-34
COc1cc(NC(=O)c2cc3nc(-c4ccccc4)cc(-c4ccccc4)n3n2)cc(OC)c1OC,57*,-1,-8,29,17,-5
CCCOc1ccc(N2CC(C(=O)Nc3ccccc3C(=O)NCc3ccco3)CC2=O)cc1 (stereo not given),23,-1,2,-24,6,3
CCN(CC)c1ccc(/C=N/Nc2nc3ccccc3[nH]2)c(O)c1,-12,53*,55*,-4,-119,5
